Compound activity as filed in PubChem.
SKKanGAS inh = SKKanGAS growth inhibition; hit rate 1.3% among 300,000; S. pyogenes SKKanGAS, kanamycin growth, BacTiter-Glo, 6 h; AID 1662; inhibition, % at 7.5 µM;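 active = mean replicate score, as percent of positive control median, at least 50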;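 note: strain carries kanamycin resistance gene driven by streptokinase promoter and grows in 40 µg/ml kanamycin; loss of luminescence reflects streptokinase promoter inhibition or plain growth inhibition; 0% = median of DMSO wells and 100% = positive control at its reference dose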
tim10-1 inh = growth inhibitors of tim10-1 mutant yeast; hit rate 2.2% among 330,000; inhibition, % at 20 µM; S. cerevisiae tim10-1 ts strain growth, BacTiter-Glo, 24 h; AID 463190;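 active = inhibition of at least 40%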;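 note: mutant grown at 25 °C; 0% = DMSO wells with yeast and 100% = wells holding no yeast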
TIM10 inh = TIM10 yeast growth inhibition | hit rate 1.4% among 330,000 | inhibition, % at 10 µM | S. cerevisiae TIM10 strain growth, BacTiter-Glo luminescence, 24 h;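 active = inhibition of 40% or more at the single tested concentration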;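 note: wild-type TIM10 isogenic control strain grown at permissive 25 °C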
tim23-1 inh = growth inhibitors of tim23-1 mutant yeast; hit rate 1.3% among 330,000; inhibition, % at 20 µM; S. cerevisiae tim23-1 growth, BacTiter-Glo luminescence, 24 h;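 active = growth inhibition of the mutant yeast at or above 50%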;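 note: temperature-sensitive mutant grown at 25 °C; plate controls were DMSO-treated mutant yeast for no effect and medium wells lacking yeast for full effect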
ATG4B inhibitor = inhibitors of human ATG4B cysteine protease. Q9Y4P1. ATG4B cleavage of LC3-PLA2, NBD-HPC fluorescence, 1 h. inhibition, % at 8.33 µM. hit rate 0.51% among 340,000; in the data active = inhibition above about 40%
Target sequence (Q9Y4P1 whole entry, looked up): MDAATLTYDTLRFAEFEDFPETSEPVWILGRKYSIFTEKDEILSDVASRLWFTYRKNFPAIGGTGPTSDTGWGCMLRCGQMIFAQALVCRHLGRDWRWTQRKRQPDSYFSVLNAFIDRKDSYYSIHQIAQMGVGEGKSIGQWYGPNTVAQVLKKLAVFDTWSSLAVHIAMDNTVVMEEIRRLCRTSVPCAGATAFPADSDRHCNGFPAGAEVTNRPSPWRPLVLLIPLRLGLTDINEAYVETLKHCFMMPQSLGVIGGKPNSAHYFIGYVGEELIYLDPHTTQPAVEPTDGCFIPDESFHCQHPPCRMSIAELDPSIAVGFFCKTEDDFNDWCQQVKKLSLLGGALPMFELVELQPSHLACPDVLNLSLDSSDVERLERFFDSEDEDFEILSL
PfHsp90 yeast 2 = growth inhibition of yeast expressing Plasmodium Hsp90 | S. cerevisiae expressing PfHsp90, BacTiter-Glo ATP, 48 h; yeast lacking PDR1 and PDR3 efflux regulators | inhibition, % at 9.4 µM | hit rate 0.32% among 310,000;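 active = every replicate shows inhibition above about 80%, whatever the replicate mean, limit read from the data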;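 note: 0% = DMSO neutral controls and 100% = 20 µM radicicol positive controls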
tim10-1 conf = confirmation of tim10-1 mutant yeast growth inhibitors | hit rate 56% among 7,400 | S. cerevisiae tim10-1 ts strain growth, BacTiter-Glo, 24 h | shares compounds with tim10-1 inh | inhibition, % at 20 µM;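 active = inhibition of yeast growth at or above a set limit in either of two repeat tests at 20 µM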;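 note: tim10-1 mutant grown at permissive 25 °C to find synthetic lethal compounds; 0% = DMSO yeast wells and 100% = medium wells without yeast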
Active calls of the source: *. This is a sample that favours compounds with a hit; in the whole collection about 4.7% have one here.

`O=C(/C=C\c1ccc(-c2ccccc2)o1)c1ccccc1` gave SKKanGAS inh -23, tim10-1 inh 48*, TIM10 inh 31, tim23-1 inh 45, ATG4B inhibitor 13, PfHsp90 yeast 2 6 and tim10-1 conf 48*.
CCC(=O)NC(Nc1sc2c(c1C(=O)OC)CCC2)C(Cl)(Cl)Cl (stereo not given) was read as SKKanGAS inh 0, tim10-1 inh 38, TIM10 inh 22, tim23-1 inh 19, ATG4B inhibitor 7 and PfHsp90 yeast 2 -15.
CC1CCCCC1n1c(=S)[nH]c2ccccc2c1=O (stereo not given) was read as SKKanGAS inh 4, tim10-1 inh 42*, TIM10 inh 34, tim23-1 inh 38, ATG4B inhibitor 33 and tim10-1 conf 3.
Screening COc1ccc(Cn2c(-c3ccccc3)nc3c(c(=O)c4ccccc4n3C)c2=O)cc1 returned SKKanGAS inh 20, tim10-1 inh 2, TIM10 inh 3, tim23-1 inh -9, ATG4B inhibitor 7 and PfHsp90 yeast 2 21.
`O=C(c1ccccc1)N1CCC2(CC1)NCCc1[nH]cnc12` gave SKKanGAS inh 4, tim10-1 inh -13, TIM10 inh 17, tim23-1 inh 2, ATG4B inhibitor 1 and PfHsp90 yeast 2 1.
`CN(CC1COc2ccccc2O1)C(=S)Nc1ccccc1` (stereo not given) gave SKKanGAS inh 0, tim10-1 inh 42*, TIM10 inh 21, tim23-1 inh 35, ATG4B inhibitor -9, PfHsp90 yeast 2 16 and tim10-1 conf 25.
Screening CC(=O)c1ccc2c(c1)c(C#N)c1ccccc1[n+]2[O-] returned SKKanGAS inh 7, tim10-1 inh 68*, TIM10 inh 18, tim23-1 inh 48, ATG4B inhibitor -20, PfHsp90 yeast 2 -46 and tim10-1 conf 51*.
For Cc1c(Br)c([N+](=O)[O-])nn1C(C)C(=O)N1CCCc2ccccc21 (stereo not given) the results were SKKanGAS inh -2, tim10-1 inh 40*, TIM10 inh 30, tim23-1 inh 42, ATG4B inhibitor -4, PfHsp90 yeast 2 -4 and tim10-1 conf 37*.
For O=C(NNC(=S)Nc1ccc(Cl)cc1)c1ccccc1OC(F)F the results were SKKanGAS inh -11, tim10-1 inh 42*, TIM10 inh 32, tim23-1 inh 42, ATG4B inhibitor 0, PfHsp90 yeast 2 -16 and tim10-1 conf 39*.
COc1ccc(-c2nc3n(c(=O)c2C#N)CCS3)cc1 was read as SKKanGAS inh 8, tim10-1 inh 45*, TIM10 inh 2, tim23-1 inh 5, ATG4B inhibitor -5, PfHsp90 yeast 2 -22 and tim10-1 conf 26.
Screening CC1CCN(C(=O)c2ccc3c(c2NCCO)C(=O)c2ccccc2C3=O)CC1 returned SKKanGAS inh 12, tim10-1 inh 42*, TIM10 inh 22, tim23-1 inh 40, ATG4B inhibitor 12 and tim10-1 conf 28.
Screening CN(CC(=O)Nc1c(Cl)cccc1Cl)C(=O)c1cccc(S(=O)(=O)NCc2ccccc2)c1 returned SKKanGAS inh -3, tim10-1 inh -2, TIM10 inh -2, tim23-1 inh -9 and ATG4B inhibitor 7.
Screening CCCCCc1c(C)nc(Nc2nc(C)c3cc(OC)ccc3n2)[nH]c1=O returned SKKanGAS inh 18, tim10-1 inh 7, TIM10 inh 16, tim23-1 inh 9, ATG4B inhibitor -4 and PfHsp90 yeast 2 7.
For CCC1CN(C(=O)NCc2ccc(C)cc2)c2ccccc2O1 (stereo not given) the results were SKKanGAS inh 2, tim10-1 inh 15, TIM10 inh -7, tim23-1 inh 21, ATG4B inhibitor 0 and PfHsp90 yeast 2 -13.
Screening CCN(Cc1ccncc1)Cc1c(O)ccc2cc(Br)ccc12 returned SKKanGAS inh 9, tim10-1 inh 46*, TIM10 inh 30, tim23-1 inh 30, ATG4B inhibitor -16 and tim10-1 conf 22.
